Laboratory results: PubChem BioAssay AID463173 (ICCB-Longwood Screening Facility, Harvard Medical School, 2010)
Hit rate of the full screen: of about 52,000 compounds, about 4,300 (8.3%) were called active. No stated cut-off is given here; in the data, active means survival mostly below about 52% (no sharp cut-off); inactive means mostly above about 56%. For the sample, actives were picked, then their nearest neighbours and some compounds at random.

Tested on: DeltatarO mutant
Experiment: growth inhibition of S. aureus wild type versus tarO mutant, primary screen, teichoic acid synthesis inhibitors, RN4220, OD600 (AID 463173)
Conditions: OD600, 18 h, active compounds read low, screened at 18.75 µg/mL (by protocol)

Row | SMILES | survival
1 | Cc1cccc(CCn2c(=O)c3ccccc3n(CC(=O)Nc3ccccc3F)c2=O)c1 | 76% (inactive)
2 | CN(C)c1ccc(CNC(=O)CCC(=O)N2Cc3ccccc3Oc3ncccc32)cc1 | 83% (inactive)
3 | O=C(Nc1ccccc1F)c1ccc2c(Cl)c3c(nc2c1)CCC3 | 21% (active)
4 | Cc1ccc(-c2onc(C)c2C)cc1S(=O)(=O)N1CCc2ccccc21 | 86% (inactive)
5 | C/C(Cc1ccccc1)=N\NC(=O)c1cc(C(C)(C)C)[nH]n1 | 101% (inactive)
6 | Cc1ccc(Nc2c(-c3ccc(N4CCOCC4)cc3)nc3c(C)cccn23)cc1 | 56% (inactive)
7 | CC(=O)Nc1ccccc1OCc1cc(=O)n2c3c(sc2n1)CCCC3 | 120% (inactive)
8 | Cc1cc(C)c(NC(=O)CSc2nccn2-c2cccc(Cl)c2)c(C)c1 | 73% (inactive)
9 | COc1ccc(C(C(=O)NCc2cccs2)N(Cc2ccco2)C(=O)Cn2nnc(-c3cccs3)n2)cc1 (centres undefined) | 93% (inactive)
10 | CCOC(=O)c1ccc(NC(=O)c2c(NCc3ccc(OC)c(OC)c3OC)sc3c2CCC(C)C3)cc1 (centres undefined) | 123% (inactive)
11 | CCc1c(C)c2ccc3c(c2oc1=O)CN(Cc1ccccc1)CO3 | 99% (inactive)
12 | Cc1ccc(-c2noc(-c3ccc(N4CCC(C)CC4)c([N+](=O)[O-])c3)n2)cc1 | 85% (inactive)
13 | Cc1cc(Nc2ccccc2Cl)n2nc(-c3ccco3)nc2n1 | 88% (inactive)
14 | Cc1ccccc1Nc1sc(C(=O)c2ccccc2)c(N)c1C(=O)NCc1ccc(Cl)cc1 | 100% (inactive)
15 | Cc1ccc(NC(=O)C(=O)NCCc2sc(-c3ccc(Cl)cc3)nc2C)cc1C | 104% (inactive)
16 | Cc1cc(C)c(NC(=O)Cc2csc(C)n2)c(Cl)c1 | 48% (inactive)
17 | CCOC(=O)c1ccc(N2CCN(c3ccc(F)cc3)CC2)c(NC(=O)Nc2cccc(OC)c2)c1 | 70% (inactive)
18 | O=C1CC(c2ccccc2)Cc2[nH]c(=O)c(C(=O)Nc3cccc(Cl)c3)cc21 (centres undefined) | 8% (active)
19 | CCCOc1ccc(C(=O)N(Cc2cccs2)c2ccc(C)cc2)cc1 | 70% (inactive)
20 | O=C(c1cccc(Cl)c1)N1CCC(c2nc3c(nnn3Cc3ccc(F)cc3F)c(=O)[nH]2)CC1 | 11% (active)
21 | CC(C)C(=O)NS(=O)(=O)c1ccc(NC(=O)c2ccco2)cc1 | 90% (inactive)
22 | Cc1ccc(CNC(=O)c2c(O)nc3ccccn3c2=O)cc1 | 89% (inactive)
23 | CC(C(=O)Nc1ccccc1C(F)(F)F)n1nc(-c2ccccc2)c2c(c1=O)CCCC2 (centres undefined) | 30% (active)

Row | SMILES | survival
24 | COc1ccc(OC)c2sc(N3CCN(C(=O)C(C)(C)C)CC3)nc12 | 89% (inactive)
25 | O=C(NCc1ccc(Cl)cc1)c1cc2c(s1)-c1ccccc1SC2 | 58% (inactive)
26 | CCc1c(C)sc2c1CCN(C(=O)Nc1ccccc1C(=O)OC)C2c1ccc(F)cc1 (centres undefined) | 105% (inactive)
27 | Cc1ccc(C)c(CNC(=O)c2ccc3c(c2)nc2n3CCC(C)C2)c1 (centres undefined) | 91% (inactive)
28 | O=C(NCc1cccc(Br)c1)C1CCCCN1S(=O)(=O)c1ccc(F)cc1 (centres undefined) | 89% (inactive)
29 | Cc1ccccc1NC(=O)CSc1nc2ccc(NC(=O)c3cccs3)cc2s1 | 91% (inactive)
30 | CCc1ccc(NC(=O)C2CCN(c3nn4c(=O)cc(C)nc4s3)CC2)cc1 | 101% (inactive)
31 | CCOC(=O)c1c(NC(=O)c2ccccc2OCC)sc2c1CCC(CC)C2 (centres undefined) | -2% (active)
32 | Cn1c(=O)n(C)c2cc(N3CCCCC3)c(NC(=O)Nc3ccc(Br)cc3)cc21 | 88% (inactive)
33 | Cc1ccccc1-n1c(=O)c2c3c(sc2n2cnnc12)CCCC3 | 72% (inactive)
34 | COc1cc(NC(=O)CSc2nc(-c3ccc(C(C)C)cc3)no2)cc(OC)c1 | 91% (inactive)
35 | Cc1ccccc1Cn1c(=O)n(CCC(=O)NCc2ccco2)c(=O)c2sccc21 | 106% (inactive)
36 | CCOc1ccccc1NC(=O)C(c1ccccc1)N1Cc2ccccc2C1=O (centres undefined) | 96% (inactive)
37 | CCn1ccc2cc(S(=O)(=O)N3CCCN(C(=O)Nc4cccc(SC)c4)CC3)ccc21 | 47% (active)
38 | COc1ccc(CC(=O)Nc2ccc3nc(Nc4ccc(OC)cc4)cc(C)c3c2)cc1 | 55% (inactive)
39 | CCc1ccc(C2c3c(-c4cc(C)ccc4O)n[nH]c3C(=O)N2Cc2cccnc2)cc1 (centres undefined) | 61% (inactive)
40 | O=C(Cn1c(=O)ccc2cc(S(=O)(=O)N3CCCC3)ccc21)NCc1ccc(Cl)cc1 | 102% (inactive)
41 | Cc1cccc(CCNC(=O)C2CCC(CNS(=O)(=O)c3ccccc3)CC2)c1 (centres undefined) | 77% (inactive)
42 | Cc1cc(C(=O)Nc2ccc(C(C)C)cc2)c2c(C)nn(-c3ccccc3)c2n1 | 73% (inactive)
43 | Cc1ccc(NC(=O)Cn2c(SCc3cccc(F)c3)nc3ccncc32)c(C)c1 | 83% (inactive)
44 | COc1ccc(-n2nc3ccc(NC(=O)COc4ccc(C)c(C)c4)cc3n2)cc1 | 56% (inactive)
45 | Cc1cc(C)cc(Nc2cc(C(=O)NCc3ccccc3)c3ccccc3n2)c1 | 113% (inactive)
46 | CCOc1ccc(Cc2nc(C)c(CC(N)=O)c(=O)[nH]2)cc1 | 71% (inactive)

Row | SMILES | survival
47 | COc1ccc(N2CCN(S(=O)(=O)CCNC(=O)c3ccc(OC(C)C)cc3)CC2)cc1 | 78% (inactive)
48 | Cc1ccc(N2CCN(Cc3nnc(-c4ccccc4F)o3)CC2)c(C)c1 | 22% (active)
49 | COc1ccccc1Nc1nc(-c2ccccc2Cl)c2cc(Br)ccc2n1 | 125% (inactive)
50 | CC(=O)N1CCc2c(sc3c2c(=O)n(-c2ccc(F)cc2)c(=O)n3Cc2ccc(C#N)cc2)C1 | 107% (inactive)
51 | Cc1ccccc1-c1noc(-c2ccccc2OCC(=O)Nc2ccccc2[N+](=O)[O-])n1 | 45% (inactive)
52 | O=C(COC(=O)c1ccccc1Cl)Nc1nccs1 | 94% (inactive)
53 | CS(=O)(=O)N1CCN(S(=O)(=O)c2ccccc2)CC1 | 104% (inactive)
54 | Cc1ccc(NC(=O)Cn2c(=O)oc3cc(S(=O)(=O)N4CCCCC4)ccc32)c(C)c1 | 81% (inactive)
55 | CCc1ccc(S(=O)(=O)N2CCN(c3ccc(Cl)c(Cl)c3)CC2)cc1 | 118% (inactive)
56 | COc1ccc(NS(=O)(=O)c2ccc3c(c2)[C@H]2C=CC[C@H]2[C@@H](c2ccc(C(=O)O)cc2)N3)cc1 | 72% (inactive)
57 | O=C(NCc1ccccc1F)C1CCN(Cc2cc3ccccc3n2Cc2cccc(Cl)c2)CC1 | 78% (inactive)
58 | CCc1ccc(NC(=O)CSc2nccn2-c2ccc(OC)cc2)cc1 | 107% (inactive)
59 | Cc1ccc(C(=O)c2oc3ccccc3c2NC(=O)C(C)Oc2ccccc2Cl)cc1 (centres undefined) | 40% (active)
60 | O=C(Cn1c(SCCOc2ccccc2Cl)nc2ccccc21)N1CCOCC1 | 39% (active)
61 | Cc1cc(C)nc(Nc2ccc(O)cc2)n1 | 91% (inactive)
62 | O=C(CSc1nc2c([nH]c3ccccc32)c(=O)n1-c1cccc(Cl)c1)c1ccccc1 | 47% (active)
63 | COC(=O)CNc1cn[nH]c(=O)n1 | 92% (inactive)
64 | Cc1cccc(-c2nc(CCNC(=O)Cc3ccc(F)cc3)cs2)c1 | 55% (inactive)
65 | CC(C)Oc1cccc(C(=O)Nc2ccc(-c3nc4cc(Cl)cc(Cl)c4o3)cc2)c1 | 55% (inactive)
66 | Cc1ccccc1-c1noc(-c2cc3ccccc3oc2=O)n1 | 85% (inactive)
67 | Cc1cccc(NC(=O)CC2Nc3ccccc3NC2=O)c1 (centres undefined) | 71% (inactive)
68 | O=C(CCCCn1c(=O)c2ccccc2n(CC(=O)Nc2ccc(F)cc2F)c1=O)NCCc1ccccc1 | 92% (inactive)
69 | CCOC(=O)COc1ccccc1C1C(C(=O)OC)=C(C)NC2=C1C(=O)c1ccccc12 (centres undefined) | 39% (active)

Row | SMILES | survival
70 | CCC(=O)OCCN1C(=O)c2ccccc2C1=O | 91% (inactive)
71 | COc1ccc(C)cc1NS(=O)(=O)c1cc2c3c(c1)CC(=O)N3CCC2 | 105% (inactive)
72 | O=C(NCc1ccc(F)cc1)c1ccc2c(c1)N(Cc1c(F)cccc1Cl)C(=O)CS2 | 40% (active)
73 | CCCCN1C(=O)C(O)(CC(=O)c2ccc(C(C)(C)C)cc2)c2ccccc21 (centres undefined) | 28% (inactive)
74 | CCOc1ccccc1NC(=O)c1cn(C2CCCC2)c(=O)c2c1c1ccccc1n2C | 122% (inactive)
75 | CCC1CN(C(=O)NCc2ccc(F)cc2)c2cc(C)ccc2O1 (centres undefined) | 52% (inactive)
76 | CCCSc1ncc(Cl)c(C(=O)Nc2nc3ccc(C)cc3s2)n1 | 49% (active)
77 | Cc1ccc(NCc2nnc(SCC(=O)N3CCOCC3)o2)c(C)c1 | 74% (inactive)
78 | Cc1cccc2sc(N(Cc3cccnc3)C(=O)CCOc3ccccc3)nc12 | 82% (inactive)
79 | COc1ccc(N2CCN(C(=O)c3cc(-c4ccc(C)c(F)c4)on3)CC2)cc1 | 92% (inactive)
80 | Cc1ccccc1-c1nnc(C2CCN(S(=O)(=O)c3ccc(Cl)cc3)CC2)o1 | 89% (inactive)
81 | CC(C)c1ccc(C2N3CC4(C)CN2CC(c2ccccc2)(C3)C4=O)cc1 (centres undefined) | 80% (inactive)
82 | Cc1ccc(C)c(NS(=O)(=O)c2cc3c4c(c2)C(C)C(=O)N4CCC3)c1 (centres undefined) | 106% (inactive)
83 | CCCCCn1c(CCCNC(=O)c2ccc(Cl)cc2)nc2ccccc21 | 85% (inactive)
84 | CCS(=O)(=O)c1nc(S(=O)(=O)c2ccc(C)cc2)c(NCC(C)C)s1 | 95% (inactive)
85 | COc1ccc(-c2noc(CNC(=O)c3ccc(OC)cc3OC)n2)cc1 | 62% (active)
86 | CCc1cccc(C)c1NC(=O)C(CC)Sc1nncn2c1cc1occc12 (centres undefined) | 53% (active)
87 | COC(=O)c1c(NC(=O)COc2cc(C)ccc2C(C)C)sc2c1CCC(C)C2 (centres undefined) | 61% (inactive)
88 | CN1C(=O)/C(=C/C=C2/Sc3ccccc3N2CCO)SC1=S | 108% (inactive)
89 | Cc1ccc(Cn2cc(CCC(=O)NCc3ccccc3F)c3ccccc32)cc1 | 77% (inactive)
